# TDP-43 yeast inh: rescues yeast growth from TDP-43 toxicity. actives 1.8% (n = 410,000). Potency, µM (titrated, usually from 46.1 µM), most hits filed as activators. AID 652104. TDP-43 expressing yeast growth rescue, BacTiter-Glo, 24 h; further: nearly all actives have a fitted effect of over 50% in size
#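 Yeast cells expressing TDP-43 under galactose induction are exposed to compounds for 24 hr at 30 deg C. BacTiter-Glo luminescence measures growth, so protective compounds score as activators.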
# FUS yeast rescue: rescues growth of FUS-expressing yeast. S. cerevisiae FUS-expressing, growth rescue, OD600, 24 h. Potency, µM (series often up to 76.6 µM), most hits filed as activators. actives 0.24% (n = 390,000); further: nearly all actives have a fitted effect of over 55% in size
#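 Compound concentration series was pinned onto galactose-induced FUS-expressing yeast seeded at OD 0.005. Plates sat 24hr at 30C; absorbance at 600 nm gave growth. DMSO served as background control.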
# Abeta yeast res: compounds reversing amyloid beta toxicity in yeast | yeast expressing A-beta42, growth rescue, OD600, 48 h; response scale: 0% DMSO, 100% iron-clioquinol control | Potency, µM (series often up to 46.1 µM), hits mostly activators | actives 0.063% (n = 410,000) | AID 1347071; further: nearly all actives have a fitted effect of over 55% in size
#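 Yeast growth medium received pinned compounds, then yeast cells expressing toxic A-beta were added; plates incubated at 30 C for 48 hr. Growth read as absorbance at 600 nm, normalized to DMSO and equimolar FeCl3 plus clioquinol controls.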
# aSyn yeast inh: alpha-synuclein toxicity inhibition in yeast; Yeast expressing alpha-synuclein, growth rescue, BacTiter-Glo, 24 h; Potency, µM (titrated, usually from 46.1 µM), usual class: activators; actives 0.14% (n = 370,000); further: nearly all actives have a fitted effect of over 65% in size
#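 Screening used galactose-induced yeast with toxic alpha-synuclein levels, exposed to compound for 24 hr at 30 deg C. Cell growth, read with BacTiter-Glo luminescence, gave the measured signal.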
# A number is an active result; . = inactive; ? = inconclusive; / = not tested or not shown; [ ] = another dose, or the depositor's remark. Only some compounds are listed: those with a hit (about 2.1% of all), similar ones and a draw of the others. The call rests on the fitted dose curve; in most records, active means well fitted curve in the direction sought with a large enough effect; inconclusive means small, poorly fitted or top-dose-only effect, or another doubt; inactive means no such curve, though single readings can be large; an effect the other way counts as inactive or inconclusive.
SMILES,TDP-43 yeast inh,FUS yeast rescue,Abeta yeast res,aSyn yeast inh
CCc1ccc(S(=O)(=O)c2nnn3c2nc(NC2CCCC2)c2sccc23)cc1,.,.,.,/
Cc1ccc(CN2C(=O)C(Cc3ccccc3)Nc3ncnc(N4CCN(c5ccccc5)CC4)c32)cc1 (stereo not drawn),.,25µM,.,.
COc1ccc(C(C)(O)c2nc(-c3csc4ccccc34)cs2)cc1 (stereo not drawn),22.4µM,.,?,.
NC(=O)c1cn(-c2ccccc2)nc1-c1cccnc1,13µM,.,.,.
O=C(NCc1ccccc1Cl)c1ccc(Nc2nc3ccccc3n3nnnc23)cc1,.,.,.,.
Fc1ccc(NC(=S)Nc2nccs2)cc1,22.4µM,.,?,.
Cc1ccc([C@@H]2CC=C(C(=O)O)[C@H](c3ccc(Br)cc3)N2S(=O)(=O)c2ccc(C)cc2)cc1,?,.,.,.
O=C(COC(=O)c1ccc([N+](=O)[O-])o1)Nc1ccc(F)cc1,16µM,.,.,.
O=C(Oc1oc(-c2ccco2)nc1C=Nc1ccccc1)c1ccoc1,.,.,.,?
CC1CCCCN1c1ncnc(N)c1[N+](=O)[O-] (stereo not drawn),.,.,.,.
FC(F)Oc1ccc(NC(=S)NC2CCCCCCC2)cc1,.,.,11µM,.
CC1Cc2ccccc2N1c1ncnc(N)c1[N+](=O)[O-] (stereo not drawn),11µM,.,.,.
O=C(NCc1ccc(Cl)cc1)c1ccc(Cl)cc1[N+](=O)[O-],.,.,.,.
Cc1cc2n(n1)C(c1ccc3c(c1)OCO3)Nc1c(C)cccc1-2 (stereo not drawn),.,.,.,/
CNc1ncc(C(=O)c2ccc(Cl)c(Cl)c2)s1,?,.,.,.
Cc1ccc(SC2=NS(=O)(=O)c3ccccc32)c(C)c1,/,/,/,.
COc1ccc2sc(-c3ccc(N(C)C)cc3)c(C#CCCO)c2c1,35µM,?,.,.
CCCCNC(=S)N1CCN(c2ccccc2Cl)CC1,13µM,.,.,.
COc1ccc(OCc2ccc(C(=O)O)cc2)cc1,14µM,.,.,.
COc1ccc(-c2nc3cc(C(C)C)ccc3o2)cc1NC(=O)c1ccc(C)c(Cl)c1,.,.,.,/
O=C(Nc1cccc(NC(=O)c2ccc3c(c2)OCO3)c1)c1ccccc1,.,.,.,.
CC1(C(=O)NCCCNc2ncc(C(F)(F)F)cc2Cl)C=CCN1C(=O)c1ccccc1 (stereo not drawn),.,.,.,.
O=C(c1ccc(NC(=S)Nc2ccc(Cl)c(Cl)c2)cc1)N1CCCC1,18µM,.,.,.
CC1CCN(C(=S)c2ccc(N(C)C)cc2)CC1,.[1.82 µM],.,12.6µM,.
Cn1cc(-c2coc3c(C(=O)Nc4ccccc4)cccc23)cn1,.,.,.,?
SMILES,TDP-43 yeast inh,FUS yeast rescue,Abeta yeast res,aSyn yeast inh
O=Cc1c(-c2ccc(F)cc2)nc2ccccn12,.,.,.,.
CC1CCc2c(sc3nnn(Cc4ccccc4Cl)c(=O)c23)C1 (stereo not drawn),.,.,.,/
CC(=O)c1cccc(NC(=O)N(c2ccccc2)c2ccccc2)c1,16µM,.,.,.
CC1Cc2ccccc2N1c1ncnc2nc[nH]c12 (stereo not drawn),20µM,.,.,.
COc1ccccc1OCCNS(=O)(=O)c1ccc2oc3ccccc3c2c1,15.8µM,.,.,?
O=C1CCCCCN1C(=O)c1ccccc1,.,.,.,.
COc1ccc(CNC(=O)CCSCc2cccc(F)c2)cc1,10µM,.,.,.
N#C/C(=C/c1ccccc1[N+](=O)[O-])c1nc(C2CC2)cs1,?,/,.,.
O=C(Nc1ccc(Br)cc1)c1ccc2ncsc2c1,3.2µM,.,.,.
CC(C)(C)NC(=O)C(c1cccc2ccccc12)n1c(=O)c(-c2ccco2)nc2ccccc21 (stereo not drawn),.,?,.,?
O=C(Cc1ccc(S(=O)(=O)N2CCOCC2)s1)N1CCN(S(=O)(=O)c2ccccc2[N+](=O)[O-])CC1,.,22µM,.,.
O=C(Nc1nccs1)C1(c2ccc(Cl)cc2)CC1,.,.,.,.
CCCN(CC(=O)Nc1cc(Cl)cc(Cl)c1)CC(=O)Nc1ccc(F)c(F)c1F,28.2µM,.,?,.
COc1ccc2c(c1)c(=O)c(C(=O)c1ccc(F)cc1)cn2CC(=O)Nc1ccc2c(c1)OCCO2,.,.,.,/
CC(C)c1ccc(NC(=O)Cn2c(=O)n(CC3CCC(C(=O)NCCc4ccccc4)CC3)c(=O)c3ccccc32)cc1 (stereo not drawn),.,.,.,/
CCN1C(=O)[C@H]2[C@@H](c3ccc(-c4ccccc4)cc3)N3CCCC[C@@]3(C(=O)OC)[C@H]2C1=O,35.5µM,?,.,.
CCOc1cc(CNCCSc2nnnn2-c2ccccc2)cc(Cl)c1OC,.[9.22 µM],.,.,/
CCCNC(=O)C1CCC(Cn2c(=O)c3sccc3n(CC(=O)Nc3ccccc3C)c2=O)CC1 (stereo not drawn),.,.,.,/
Cc1ccc(S(=O)(=O)N2CCN(C(=O)c3ccc(COc4ccccc4)o3)CC2)cc1,.,.,.,.
O=C1CC(c2nc3ccccc3n2Cc2c(F)cccc2Cl)CN1c1cccc(C(F)(F)F)c1 (stereo not drawn),25µM,.,.,/
CC1CCN(C(=O)CSc2nc(-c3ccc(C(C)C)cc3)no2)CC1,18µM,.,.,/
COc1cccc(/C=C/c2nc(C#N)c(N3CCCCC3)o2)c1,16µM,.,.,/
C(=C\c1nc2ccccc2nc1/C=C/c1ccc2c(c1)OCO2)/c1ccc2c(c1)OCO2,/,/,/,.
CC1(C(=O)NCc2ccc(C(F)(F)F)cc2)CCN1Cc1ccc(-c2ccccc2)o1 (stereo not drawn),.,?,.,15.8µM
CCOc1ccc(-c2cn(-c3ccc(OC)cc3)c(SC)n2)cc1,13µM,.,.,.
O=C(c1ccc(COc2ccccc2)o1)N1CCN(S(=O)(=O)c2ccccc2Cl)CC1,15.8µM,.,.,.
O=C(Nc1ccc(Cl)c(Cl)c1)Nc1ccon1,35µM,.,.,.
C=CCNc1nc(-c2cc3ccccc3o2)cs1,12.6µM,/,.,.
CC1=C(C)CS(=O)N(S(=O)(=O)c2ccccc2)C1 (stereo not drawn),12.6µM,.,.,.
Cc1cc2nc(C3CCCCC3)c(Cc3ccsc3)n2c(C)c1Br,.,.,.,3.55µM

# Assay outcomes: PubChem, National Center for Advancing Translational Sciences (NCATS)
